Shown are actives, neighbours in structure and some others; about 8% of the full set was active somewhere.
HT1080 IDH1KD tx: kills HT-1080 cells with IDH1 knockdown | HT-1080 IDH1 knockdown viability, ATP luminescence, 48 h | 360,000 tested, 2% active | Potency, µM (top dose mostly 46.1 µM), hits mostly cytotoxic | AID 686971
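Assay cells: HT-1080 with IDH1 knockdown, 750 per well, RPMI/5% FBS. Exposure: 48 h at 37 °C following 2 h pre-incubation. Read: CellTiter-Glo luminescence; fitted concentration-response, curve class assigned.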
KB-V1 MDR tox: KB-V1 MDR subline cytotoxicity | Potency, µM (titrated, usually from 46.1 µM), usual class: cytotoxic | KB-V1 MDR cells viability, CellTiter-Glo, 72 h | 400,000 tested, 3.4% active; note: nearly all actives have a fitted effect of over 60% in size
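Cytotoxicity via CellTiter-Glo luminescence after 72 h compound exposure at 37 degrees C. Cells: drug-selected KB-V1 line, DMEM phenol-red free plus 10% FBS. Compounds tested at multiple concentrations; normalized data fitted to concentration-effect curves.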
SW480 rereplic: DNA re-replication induction in SW480 cells | SW480 DNA re-replication, Hoechst DNA content imaging, 48 h | Potency, µM (doses to about 46.1 µM), actives largely listed as activators | 340,000 tested, 1.8% active; note: nearly all actives have a fitted effect of over 55% in size
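Compounds, transferred as 23 nL by pin tool, were incubated with cells for 48 hr; DNA content per nucleus was then quantified by Hoechst staining and fluorescence plate imaging.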
KB-3-1 cytotox: kills parental KB-3-1 adenocarcinoma cells; KB-3-1 viability, CellTiter-Glo ATP luminescence, 72 h; Potency, µM (series often up to 46.1 µM), usual class: cytotoxic; 400,000 tested, 1.4% active; AID 1347075; note: nearly all actives have a fitted effect of over 60% in size
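Parental KB-3-1 viability, qHTS format: 72 h compound exposure, 37 °C; CellTiter-Glo; media-only wells and DMSO plates as controls; concentration-effect fits on corrected data.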
HT1080-NT tox: kills 2HG-producing HT-1080-NT fibrosarcoma cells | Potency, µM (series often up to 46.1 µM), most hits filed as cytotoxic | HT-1080-NT fibrosarcoma viability, CellTiter-Glo ATP luminescence, 48 h | 360,000 tested, 1.6% active | AID 686970;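 note: NT is the 2HG producing partner of a matched IDH1 knockdown line; nearly all actives have a fitted effect of over 55% in size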
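750 cells/well, RPMI + 5% FBS; 2 h settle, compound pin-transfer, 48 h at 37 degrees C. CellTiter-Glo 10 min RT, luminescence. Normalized to DMSO and media-only wells.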
MCF10A rerep: DNA re-replication induction in MCF 10a cells; 350,000 tested, 2.9% active; Potency, µM (highest dose often 46.1 µM), hits mostly activators; MCF 10A DNA re-replication, Hoechst nuclear intensity, 48 h; note: nearly all actives have a fitted effect of over 50% in size
A number is an active result; i = inactive; ? = inconclusive; nt = no result given; ! = not active in a repeat; [ ] = another dose, or the depositor's remark. Calls come from the whole dose curve; as a rule, active = well fitted curve in the direction sought with a large enough effect; inconclusive = small, poorly fitted or top-dose-only effect, or another doubt; inactive = no such curve, though single readings can be large; an effect the other way counts as inactive or inconclusive.

SMILES	HT1080 IDH1KD tx	KB-V1 MDR tox	SW480 rereplic	KB-3-1 cytotox	HT1080-NT tox	MCF10A rerep
COCC(C)NC(=O)c1cc2c(=O)n3cccc(C)c3nc2s1 (stereo not drawn)	nt	i	nt	i	nt	nt
CC1CC(=O)c2c(cc3c(-c4c(O)cc(O)c5c(O)c6c(cc45)OC(C)CC6=O)c(O)cc(O)c3c2O)O1 (stereo not drawn)	5.2µM	?	6.5µM	?	4.6µM	?
O=C(Nc1ccc2c(c1)OCO2)c1cc(C2CC2)on1	8.2µM	i	i	?	?	?
COc1cc(-c2c(C#N)c(N)nc3c2c(C)nn3-c2ccc(C)c(C)c2)cc(OC)c1OC	11µM	i	i	?	?	?
CC[C@](C)(CN(C)C)OC(=O)c1ccccc1	nt	nt	i	nt	nt	i
CCOC(=O)c1cnn(CCOC(=O)c2ccccc2)c1NC(=O)c1ccccc1	i	10µM	i	i	i	i
CCOC(=O)CN(C(=O)COc1nc(-c2ccccc2)cc(C)c1C#N)c1ccccc1C	i	i	?	3.66µM	i	i
CC(=O)c1ccc(NC(=O)c2ncn(-c3ccccc3)n2)cc1	nt	i	nt	i	nt	nt
Cc1ccc(C)c(CN2C(=O)c3ccccc3S(=O)c3ccc(C(=O)N(C)Cc4ccccc4)cc32)c1 (stereo not drawn)	nt	i	nt	i	nt	nt
CC1CCc2nn(CC(=O)Nc3ccccc3Cl)cc2C1 (stereo not drawn)	nt	i	nt	i	nt	nt
COc1cccc(N/C(SCc2ccccc2Cl)=C(/C#N)C(=O)NCc2cccs2)c1	i	15µM	i	i	i	i
CC(C(=O)Nc1ccc(OC(F)(F)F)cc1)N1Cc2ccccc2C1=O (stereo not drawn)	nt	i	nt	i	nt	nt
COCCn1c(C)cc(C(=O)CSc2cc(C)c3ccccc3n2)c1C	i	2.3µM	i	i	i	i
COc1cc(OC)cc(C(=O)Oc2c(CN3CCOCC3)cc(Cl)c3cccnc23)c1	i	?	?	i	?	i
Cc1ccnc(NC(=S)N2CCN(c3ccc(F)cc3)CC2)c1	nt	i	nt	i	nt	nt
COc1ccc(-c2nc3ccc(C4=C(C)CC(=O)NN4)cc3[nH]2)cc1	nt	nt	19µM	nt	nt	?
CC(=O)CC1N(S(=O)(=O)c2ccc(C)cc2)c2ccccc2N1S(=O)(=O)c1ccc(C)cc1	i	?	nt	i	i	nt
COc1cccc(NC(=O)C2(C)CCN2C(=O)CC2CCCC2)c1 (stereo not drawn)	i	16µM	nt	i	i	nt
CCOC(=O)Nc1ccc2c(CNC(C)c3ccccc3OC)cc(=O)oc2c1 (stereo not drawn)	i	i	i	i	i	18.4µM
CC(C)(C)OC(=O)C(Cl)(C(=O)OC(C)(C)C)c1ccc2nnnn2n1	18µM	i	?	i	?	?
CCC(CC)c1nn2c(N)c(/C=C3\C(C)=Nc4ccccc43)c(=O)nc2s1	i	?	i	i	i	23µM
CCC(CC)C(=O)N1CCc2cc(OC)c(OC)cc2C1COc1ccc2c(C)cc(=O)oc2c1 (stereo not drawn)	nt	?	nt	i	nt	nt
CCc1nc2ccc(C(=O)NCc3ccccc3OC)cn2c1N(CC)Cc1cccc(Br)c1	?	16µM	nt	?	?	nt
COc1cc(Br)c(CC(=O)NO)cc1OC	i	nt	nt	nt	i	nt
Cc1ccc2oc(=O)c3cc(C(=O)Nc4cccc(C#N)c4)sc3c2c1	nt	i	nt	i	nt	nt
SMILES	HT1080 IDH1KD tx	KB-V1 MDR tox	SW480 rereplic	KB-3-1 cytotox	HT1080-NT tox	MCF10A rerep
Cc1ccc(C)c(Cn2c(=O)n(Cc3ccccc3)c(=O)c3c(C)c(C)sc32)c1	nt	i	nt	i	nt	nt
Nc1nonc1C(=O)N/N=C/c1cc(Br)ccc1O	2.1µM	i	i	i	?	i
COc1ccc(NC(=O)C2(C)Cc3c(-c4cccc(C(N)=O)c4)ccnc3O2)cc1 (stereo not drawn)	?	?	nt	7.3µM	?	nt
CCOC(=O)c1c(C)oc2ncnc(Nc3ccc(OC)c(OC)c3)c12	nt	i	nt	i	nt	nt
O=C(NCc1ccco1)c1ccc(CS(=O)(=O)Cc2ccc(Cl)cc2)o1	i	15µM	i	i	i	?
Cc1cccc(-n2ncc3c(NCc4ccc5c(c4)OCO5)ncnc32)c1	i	i	i	i	i	i
Cc1ccc(NC(=S)NNC(=O)c2ccc(N3CCOCC3)c([N+](=O)[O-])c2)cc1Cl	i	16µM	?	?	i	?
CSc1ccc(NC(=O)Nc2cccn(Cc3ccccc3)c2=O)cc1	?	3.66µM	i	8.2µM	?	i
CCN(CC)C(=O)CSCC(=O)Nc1ccccc1	i[9.24 µM]	i	i	i	i	8.2µM
COc1ccc(OC)c2sc(NC(=O)CCS(=O)(=O)c3ccccc3)nc12	i	i	i	?	i	20.6µM
CC1CCN(C(=O)/C=C/c2ccc(C(C)(C)C)cc2)CC1	i	?	i	i	i	18µM
Cn1c(SCc2nnc(-c3ccccc3)o2)nc2ccccc21	i	?	i	i	i	i
CCN(CC(=O)Nc1ccc(NC(C)=O)cc1)C(=O)C1CCN(C(=O)c2ccccc2C)CC1	i	i	3.7µM	i	i	i
COc1ccc(Br)cc1/C=N/Nc1ccccn1	i	i	?	i	i	23µM
COC(=O)CC1Oc2ccc(C)cc2-n2cc(-c3ccc(C)cc3)nc21 (stereo not drawn)	nt	i	nt	i	nt	nt
CC(=O)c1ccc(N2CCN(C(C)C(=O)NC3CCCc4ccccc43)CC2)cc1 (stereo not drawn)	i	9.2µM	i	20.6µM	i	i
O=C(O)c1ccc(CNc2ncnc3nc[nH]c23)cc1	i	nt	nt	nt	i	nt
COc1ccc(-c2cc(C(=O)Nc3cc(C)nn3-c3ccccc3)no2)cc1	i	i	i	i	i	i
O=C(O)CCn1cnc2onc(-c3ccccc3Cl)c2c1=O	nt	i	nt	i	nt	nt
Cc1ccsc1/C=N/Nc1nc(=O)[nH]nc1C	21µM	?	6.5µM	?	23µM	i
Cc1ccc(/C=C/c2onc(C)c2S(=O)(=O)N2CCC(C(=O)Nc3ccc(Br)c(C)c3)CC2)cc1	nt	i	nt	i	nt	nt
CN(C)CC1CCC/C(=C\c2ccc(OC(=O)/C=C/c3ccc(Cl)c(Cl)c3)cc2)C1=O (stereo not drawn)	i	?	i	?	i	i
CCn1c(=O)c2sccc2n2c(CCC(=O)Nc3ccc(OC)cc3OC)nnc12	nt	i	nt	i	nt	nt
O=C(CSc1nc2ccc(Cl)cc2[nH]1)c1ccc2c(c1)OCO2	i	i	i	i	i	i
COc1ccc(/C(N)=N/OC(=O)Cc2ccc(OC)c(OC)c2)cc1	i	8.2µM	i	?	?	i
